For 36 molecules, z-score results are on record in PubChem BioAssay.

Each structure is given as a SMILES string.

This assay can be described thus: HepG2 liver cancer cell viability effects, profiling panel, resazurin fluorescence, 24 h, PK04 Diversity Set (AID 1172). Also: test concentration not given here. To be noted: higher = more signal. For orientation: Resazurin is reduced to fluorescent resorufin, in cell work by metabolically active cells.
On to `CC=CC1=C(CO)[C@H](O)[C@H]2O[C@H]2[C@H]1O`, for which the z-score was -0.557.

In the case of `COCCNC(=O)OCC1CCCC2(CC(OC(=O)NCCc3ccc(F)cc3)CC(CCC(=O)N[C@@H](C)C(=O)OC)O2)O1` (stereo partly specified), the z-score was 0.864.

On to `CC(C)[C@H](NC(=O)OC(C)(C)C)[C@@H](O)CC(=O)OC(C)(C)C`, for which the z-score was -0.811.

The molecule `CCc1cc2c(nc1CC)CCN(CCC(C)=NOC[C@@H](O)COCc1ccco1)C2` gave a z-score of -0.596.

`CCOC(=O)[C@H](Cc1ccccc1)NC(=O)CCC1CC(OC(=O)NCc2ccc3c(c2)OCO3)CC2(CCCC(COC(=O)NCc3ccccc3)O2)O1` (stereo partly specified) returned a z-score of 0.966.

Regarding `C=CCOC(=O)[C@H]1[C@@H]2C(=O)O[C@@H](c3ccccc3)[C@@H](c3ccccc3)N2[C@@H](c2ccc(OCCOC(=O)[C@H]3C[C@H]4C(=O)N[C@@H](Cc5ccccc5)C(=O)N4[C@H]3c3ccc(O)cc3)cc2)[C@]12C(=O)Nc1ccccc12`, the z-score came out at 0.696.

Regarding `C=CC[C@@H]1C=C[C@H](ON=C2c3cc(OC)ccc3O[C@H](c3cccc(OC)c3)[C@H]2O)[C@@H](CO)O1`, the z-score is -1.38.

In the case of `CC(C)(C)N1C(=O)[C@H]2[C@H]3[C@H](O)[C@H](O)CC(=NO[C@@H]4O[C@H](CO)[C@@H](O)[C@H](O)[C@H]4O)[C@@H]3CC[C@H]2C1=O`, the z-score is -0.332.

In turn, `CC(C)=NOCc1cccc(-c2cc(-c3ccccc3)no2)c1` had a z-score of -0.714.

Molecule `C[C@H]1CC[C@@H](C(=O)O)N[C@@H]1c1ccc(C#CCN(C)C)cc1` showed a z-score of 0.378.

Regarding `CO[C@H]1COC(=O)[C@H](C)NC(=O)[C@@H](C)COC(=O)CC=C[C@@H]1C`, the z-score was -0.279.

`COC(=O)CC=C[C@H](C)[C@H](CO)NS(=O)(=O)c1ccc(C)cc1` returned a z-score of -0.502.

The molecule `Cc1cc2c(nc1C)CCCN2CC(C)ON=C1[C@H]2CCn3c(=O)n(-c4ccccc4)c(=O)n3[C@H]2[C@H](O)[C@@H]2O[C@H]12` (stereo partly specified) showed a z-score of -0.942.

As for `CC(C)OC(=O)C=C1C[C@@H](c2ccc(C#N)cc2)O[C@@H](c2ccc(C#N)cc2)O1`, the z-score is -0.389.

`CO[C@H]1COC(=O)[C@H](C)COC(=O)CC=C[C@@H](C)[C@H](OC)COC(=O)CC=C[C@@H]1C` returned a z-score of -0.194.

`CC(CCN1CCc2nc(-c3ccccc3)c(-c3ccccc3)cc2C1)=NO[C@@H](C)c1cn([C@H](CO)Cc2ccccc2)nn1`: the z-score was -1.41.

Take `COc1ccc([Si](C)(C)[C@@H]2[C@@H](CC(=O)N3CCC[C@H]3CO)O[C@]3(C(=O)N(Cc4cccc(N5CCC5=O)c4)c4ccccc43)[C@H]2C)cc1`: the z-score is -1.1.

Molecule `COc1ccccc1CN1C(=O)c2ccccc2[C@@H](C(=O)NCC(F)(F)F)[C@@H]1c1ccc(CO)cc1` displayed a z-score of 1.06.

Molecule `[N-]=[N+]=NCc1ccccc1[C@@H]1OC(c2ccc(OCCCO)cc2)=N[C@]1(Cc1ccccc1)C(=O)N1CCOCC1` returned a z-score of -0.85.

In the case of `CC(C)(C)OC(=O)CC[C@]1(C(=O)NCc2ccccc2)N=C(c2ccc(OCCCO)cc2)O[C@H]1c1ccccc1`, the z-score stood at 0.461.

Take `CC1CC/C=C\[C@H]2OC34C=CCN(Cn5nnc6ccccc65)C(=O)[C@H]3N(CCO)C(=O)[C@@H]4C2C(=O)O1` (stereo partly specified): the z-score is 0.831.

`CCOC(=O)CCN1C(=O)[C@H]2[C@H]3[C@H](O)C=CC(=O)[C@@H]3CC[C@H]2C1=O`: the z-score was -0.0089.

`O=C1C[C@@H](O)[C@@H](O)[C@@H]2[C@@H]3C(=O)N(Cc4ccc5c(c4)OCO5)C(=O)[C@@H]3CC[C@@H]12` came in with a z-score of 0.227.

With `CCN1C(=O)[C@H]2[C@H]3[C@H](O)[C@H](O)CC(=NO[C@@H]4O[C@H](CO)[C@@H](O)[C@H](O)[C@H]4O)[C@@H]3CC[C@H]2C1=O`, the z-score is -0.59.

Take `C#CCCCON=C1C[C@@H](O)[C@@H](O)[C@@H]2[C@@H]3C(=O)N(Cc4ccccc4)C(=O)[C@@H]3CC[C@H]12`: the z-score is 1.02.

With `C[C@@H](c1ccccc1)N1C(=O)[C@H]2[C@H]3[C@H](O)[C@H](O)CC(=NNC(=O)OCc4ccccc4)[C@H]3CC[C@H]2C1=O`, the z-score stood at 0.2.

With `COC(=O)[C@H](C)NC(=O)CCC1CC(OC(=O)NCc2cccc3ccccc23)CC2(CCCC(COC(=O)NCCc3ccc(Cl)cc3)O2)O1` (stereo partly specified), the z-score was determined as 0.788.

As for `CCc1cc2c(nc1CC)CCN(CCC(C)=NOC(C)CN1CCCc3nc(C)c(C)cc31)C2` (stereo unspecified), the z-score was -0.644.

Molecule `COC(=O)[C@@]1(Cc2ccc(OC)cc2)[C@H]2c3cc(C(=O)N4CCCC4)n(Cc4cc(F)c(F)c(F)c4)c3C[C@H]2CN1C(=O)c1ccccc1` yielded a z-score of 0.0559.

For the molecule `CN1C(=O)C2C=CC(C(O)c3ccc(Br)cc3)N(N(c3ccccc3)c3ccccc3)C2C1=O` (stereo unspecified), the z-score was -0.456.

Take `CCOC(=O)NN=C1C[C@@H](O)[C@@H](O)[C@@H]2[C@@H]3C(=O)N(CC)C(=O)[C@@H]3CC[C@@H]12`: the z-score is -0.0886.

`O=C(CS)NCCCCCNC(=O)[C@@H]1C[C@@H]2C(=O)N[C@@H](Cc3ccccc3)C(=O)N2[C@@H]1c1ccc(O)cc1`: the z-score is -0.204.

The molecule `C=CC[C@]1(C(=O)NCc2ccccc2)N=C(c2ccc(OCCCO)cc2)O[C@H]1c1ccccc1` registered a z-score of 0.527.

For the molecule `O=C1[C@H]2[C@H]3[C@H](O)[C@H](O)CC(=NOCc4ccccc4)[C@H]3CC[C@H]2C(=O)N1c1cccc(Oc2ccccc2)c1`, the z-score turned out to be 1.44.

`COC(=O)CC=C[C@@H](C)[C@H](OC)c1ccccc1Br`: the z-score was -0.327.

Molecule `CCN1C(=O)[C@H]2[C@H]3[C@H](O)C=CC(=O)[C@@H]3CC[C@H]2C1=O` gave a z-score of 0.384.
